“And” between values parts separate entries of the source, which are not always exact repeats. Equal values may be shown once. About 610 (9.5%) of roughly 6,400 compounds were called active. No stated cut-off is given here; in the data, active means activity change below about -70%; inconclusive means no clear call, values can overlap the other calls; inactive means above that. The full list was thinned out, with actives kept by preference. Some structures have more than one record in an assay (separate samples or runs), and their calls can disagree.
Test: T. gondii ME49Luc in HeLa cells, luciferase assay, 72 h, no IFN-y (AID 1259421)
Conditions: stronger effect = lower value, concentration not given here

| SMILES | activity change, negative = inhibition |
| --- | --- |
| CN(C)CC[C@H](CSc1ccccc1)Nc1ccc(S(=O)(=O)NC(=O)c2ccc(N3CCN(Cc4ccccc4-c4ccc(Cl)cc4)CC3)cc2)cc1[N+](=O)[O-] | -28.3% (inactive) |
| Cc1cc(=O)c(C(=O)N[C@@H](C(=O)N[C@@H]2C(=O)N3C(C(=O)O)=C(CSc4nnnn4C)CS[C@H]23)c2ccc(O)cc2)c[nH]1 | 9.23% (inactive) |
| O=C(NC(Cc1c[nH]c2ccccc12)C(=O)O)c1ccc(Cl)cc1 (configuration not stated) | 4.2% (inactive) |
| Clc1ccc(CSC(Cn2ccnc2)c2ccc(Cl)cc2Cl)cc1 (configuration not stated) | -80.3% (active) and -86.4% (active) |
| CO[C@H]1C=CO[C@@]2(C)Oc3c(C)c(O)c4c(O)c(c(/C=N/N5CCN(C)CC5)c(O)c4c3C2=O)NC(=O)/C(C)=C\C=C/C(C)[C@H](O)[C@@H](C)[C@@H](O)[C@@H](C)[C@@H](OC(C)=O)[C@@H]1C (some centres not stated) | -14.4% (inactive) and 12.2% (inactive) |
| CNC(=O)c1ccccc1Nc1cc(Nc2ccc(N3CCOCC3)cc2OC)ncc1C(F)(F)F | -46.5% (inactive) |
| COC(=O)c1ccc2c(C(=Nc3ccc(N(C)C(=O)CN4CCN(C)CC4)cc3)c3ccccc3)c(O)[nH]c2c1 | -75.7% (active) |
| CC1O[C@@H](Oc2c(-c3ccc(O)c(O)c3)oc3cc(O)cc(O)c3c2=O)[C@H](O)[C@H](O)[C@H]1O (some centres not stated) | 5.62% (inactive) |
| Cn1cc(C(F)(F)F)nc1-c1ccc(OCC(O)CNCCOc2ccc(O)c(C(N)=O)c2)cc1 (configuration not stated) | 1.01% (inactive) |
| CN1C/C=C/CCOc2cccc(c2)-c2ccnc(n2)Nc2cccc(c2)C1 | -90% (active) |
| Nc1nc2c(c(=O)[nH]1)N(C=O)[C@@H](CNc1ccc(C(=O)N[C@@H](CCC(=O)O)C(=O)O)cc1)CN2 | 22.2% (inactive) |
| C#C[C@]1(O)CCC2C3CCC4=CC(=O)CCC4C3C(=C)CC21CC (some centres not stated) | 16.2% (inactive) |
| C[C@H](Oc1cc(-c2cnn(C3CCNCC3)c2)cnc1N)c1c(Cl)ccc(F)c1Cl | -84.6% (active) and 9.96% (inactive) |
| NC(N)=NC(N)=NCCc1ccccc1 | -13.4% (inactive) |
| CCCCCCCCCCCCCC(=O)OC(C)C | 13.1% (inactive) |
| CC(=O)Oc1c(C)cc(OCC(O)CNC(C)C)c(C)c1C (configuration not stated) | -4.5% (inactive) |
| CC(C)(C)NC[C@@H](O)COc1nsnc1N1CCOCC1 | 15.6% (inactive) and -4.63% (inactive) |
| CN(C)c1nc(N)c(C(=O)Nc2cccnc2)nc1Cl | 157% (inactive) and 219% (inactive) |
| Cc1nnc(C(C)C)n1C1CC2CCC(C1)N2CC[C@H](NC(=O)C1CCC(F)(F)CC1)c1ccccc1 (some centres not stated) | 10.7% (inactive) and 30.6% (inactive) |
| CC(C)[C@H](N)C(=O)OCCOCn1cnc2c(=O)[nH]c(N)nc21 | 9.53% (inactive) and 3.52% (inactive) |
| COc1c(N2C[C@@H]3CCCN[C@@H]3C2)c(F)cc2c(=O)c(C(=O)O)cn(C3CC3)c12 | -7.38% (inactive) |

| SMILES | activity change, negative = inhibition |
| --- | --- |
| COCCCCC(=NOCCN)c1ccc(C(F)(F)F)cc1 | 4.87% (inactive) |
| C#C[C@]1(O)CCC2C3CCC4=CC(=O)CC[C@@H]4C3CC[C@@]21C (some centres not stated) | -91% (active) |
| CCC(=O)Nc1cccc(Oc2nc(Nc3ccc(N4CCN(C)CC4)cc3OC)ncc2Cl)c1 | 7.36% (inactive) |
| CC(C)(C)n1nc(-c2ccc(Cl)cc2)c2c(N)ncnc21 | -91.7% (active) |
| CN1C(=O)C(F)=C[C@]2(C)[C@H]3CC[C@]4(C)[C@@H](C(=O)NCc5nc6ncccc6[nH]5)CC[C@H]4[C@@H]3CC[C@@H]12 | -1.27% (inactive) |
| CCCC[C@H](C)C[C@H](O)/C=C/[C@H]1[C@H](O)CC(=O)[C@@H]1CCCC/C=C/C(=O)O | -0.328% (inactive) |
| O=S(=O)(O)c1ccc(-c2c3nc(c(-c4ccc(S(=O)(=O)O)cc4)c4ccc([nH]4)c(-c4ccc(S(=O)(=O)O)cc4)c4nc(c(-c5ccc(S(=O)(=O)O)cc5)c5ccc2[nH]5)C=C4)C=C3)cc1 | -0.332% (inactive) |
| CCN(CC)CCOc1ccc(Cc2ccccc2)cc1 | 5.6% (inactive) and 13.5% (inactive) |
| COc1ccc2c(c1)c(C1=C(c3c[nH]c4ccccc34)C(=O)NC1=O)cn2CCCN(C)C | -36.9% (inactive) |
| COc1cc(S(C)=O)ccc1-c1nc2ncccc2[nH]1 (configuration not stated) | -7.2% (inactive) and 19.1% (inactive) |
| COc1cc(SC)ccc1C(=O)N1CCC(Cc2ccccc2)CC1 | 36.5% (inactive) and 48.1% (inactive) |
| CN(C)CCOC(=O)COc1ccc(Cl)cc1 | 4.1% (inactive) and 6.57% (inactive) |
| CCOC(=O)c1cnc[nH]1 | 7.3% (inactive) |
| C[C@]12OC(C[C@]1(O)CO)n1c3ccccc3c3c4c(c5c6ccccc6n2c5c31)CNC4=O | -87.7% (active) |
| CO[C@H]1C[C@H]2CC[C@@H](C)[C@@](O)(O2)C(=O)C(=O)N2CCCC[C@H]2C(=O)O[C@H]([C@H](C)C[C@@H]2CC[C@H](OC(=O)C(C)(CO)CO)[C@H](OC)C2)CC(=O)[C@H](C)/C=C(\C)[C@@H](O)[C@@H](OC)C(=O)[C@H](C)C[C@H](C)/C=C/C=C/C=C/1C | 9.08% (inactive) |
| CN1CCN(c2ccc3nc(-c4c(N)c5c(F)cccc5[nH]c4=O)[nH]c3c2)CC1 | -36.1% (inactive) and -79.7% (active) |
| C/C=N/N(C)C=O | 3.01% (inactive) |
| O=C(Nc1cc(Cl)cc(Cl)c1O)c1c(O)c(Cl)cc(Cl)c1Cl | 1.68% (inactive) |
| CC(=O)OCC(=O)[C@@]1(O)CCC2C3CCC4=CC(=O)C=CC4(C)C3[C@@H](O)C[C@@]21C (some centres not stated) | 1.73% (inactive) |
| NCCCC[C@H](NC(=O)[C@@H](Cc1cc(Br)c(O)c(Br)c1)NC(=O)N1CCC(N2Cc3ccccc3NC2=O)CC1)C(=O)N1CCN(c2ccncc2)CC1 | 15.1% (inactive) |
| Cc1nccn1CC1CCC2C(C1=O)c1ccccc1N2C (configuration not stated) | 8.1% (inactive) |

| SMILES | activity change, negative = inhibition |
| --- | --- |
| OCCNCCCOc1cccc(Cl)c1Cl | -43.4% (inactive) and 19.3% (inactive) |
| COc1ccc(-c2oc3cc(OC)c(OC)c(OC)c3c(=O)c2OC)cc1 | -3.53% (inactive) |
| COC(=O)c1cc(S(C)(=O)=O)ccc1OC | 9.8% (inactive) |
| Nc1nc(Cl)nc2c1ncn2C1OC(CO)C(O)C1F (configuration not stated) | -87.6% (active) |
| C[C@@H]1C(SC2CN(C3=NCCS3)C2)=C(C(=O)OCOC(=O)C(C)(C)C)N2C(=O)[C@H]([C@@H](C)O)[C@H]12 | 3.05% (inactive) |
| COc1ccc([C@H]2COc3c(ccc(O)c3OC)C2)c(OC)c1O | 8.53% (inactive) |
| O=C1CCC(c2ccccc2)(C2CCN(Cc3ccc(I)cc3)CC2)C(=O)N1 (configuration not stated) | 11.1% (inactive) |
| CCCCNC(=O)c1ccc(Cl)cc1O | -69.9% (inactive) |
| CCCCCCCC(=O)OCC(COC(=O)CCCCCCC)OC(=O)CCCCCCC | 13.9% (inactive) |
| C[C@H](N)C(=O)N[C@@H](C)P(=O)(O)O | 9.38% (inactive) |
| O=c1[nH]cnc2ccccc12 | 0.966% (inactive) and 1.04% (inactive) |
| COc1ccc(-c2nc3ccc(C4=NNC(=O)CC4C)cc3[nH]2)cc1 (configuration not stated) | 21.8% (inactive) |
| Cc1c(C)n(Cc2ccccc2)c2ccc(C(=O)OCCN(C)C)cc12 | 11.3% (inactive) |
| Cc1cnc(Nc2ccc(OCCN3CCCC3)cc2)nc1Nc1cccc(S(=O)(=O)NC(C)(C)C)c1 | -95.9% (active) |
| CCCCC[C@H](O)/C=C/C=C\C/C=C\C/C=C\CCCC(=O)O | -37.7% (inactive) |
| CC(C)N(C[C@H]1O[C@@H](n2cnc3c(N)ncnc32)[C@H](O)[C@@H]1O)C1CC(CCc2nc3ccc(C(C)(C)C)cc3[nH]2)C1 (some centres not stated) | 8.46% (inactive) and -64.1% (inactive) |
| CCCC(=O)O | 16.3% (inactive) and 10.7% (inactive) |
| CC[C@@]1(C2O[C@@H](C3O[C@@](O)(CO)[C@H](C)C[C@@H]3C)C[C@@H]2C)CC[C@H]([C@]2(C)CC[C@]3(C[C@H](O)[C@@H](C)[C@@H]([C@@H](C)[C@@H](OC)[C@H](C)C(=O)O)O3)O2)O1 (some centres not stated) | -80.3% (active) |
| CCCCCCCCCCCCCCCC(=O)OC(C)C | 3.86% (inactive) |
| C[N+](C)(C)[C@@H](Cc1c[nH]c(=S)[nH]1)C(=O)O | 3.37% (inactive) |
| CNC(=O)[C@@H](c1ccccc1)N1CCc2cc(OC)c(OC)cc2[C@@H]1CCc1ccc(C(F)(F)F)cc1 | 7.93% (inactive) |

| SMILES | activity change, negative = inhibition |
| --- | --- |
| COC(=O)[C@@]12OC[C@]34[C@H]([C@@H](O)[C@@H]1O)[C@@]1(C)CC(=O)C(=O)C(C)[C@@H]1C[C@H]3OC(=O)[C@H](OC(=O)/C=C(\C)C(C)C)[C@@H]24 (some centres not stated) | -83.7% (active) |
| CC(=O)N[C@H]1CSSC[C@@H](C(N)=O)NC(=O)[C@H](C(C)C)NC(=O)[C@H](C)NC(=O)[C@H](Cc2cnc[nH]2)NC1=O | -4.46% (inactive) |
| C[C@H]1[C@H](C)CC[C@]2(C(=O)O)CC[C@]3(C)C(=CC[C@@H]4[C@@]5(C)CC[C@H](O)C(C)(C)[C@@H]5CC[C@]43C)[C@H]12 | -76.6% (active) |
| CC(C)CCN1c2nc(Nc3cc(F)c(O)c(F)c3)ncc2N(C)C(=O)C1C (configuration not stated) | -84.4% (active) |
| Clc1ccc(-c2nc3sccn3c2/C=N/OCc2ccc(Cl)c(Cl)c2)cc1 | 27.7% (inactive) and 3.2% (inactive) |
| C[C@H]1CC2C3CCC4=CC(=O)C=C[C@]4(C)[C@@]3(F)[C@@H](O)C[C@]2(C)[C@@]1(O)C(=O)COP(=O)(O)O (some centres not stated) | -6.5% (inactive) |
| CC(C)OC(=O)[C@H](C)N[P@@](=O)(OC[C@H]1O[C@@H](n2ccc(=O)[nH]c2=O)[C@](C)(F)[C@@H]1O)Oc1ccccc1 | 5.02% (inactive) and 18.5% (inactive) |
| COC(=O)Nc1nc2ccc(SC(C)C)cc2[nH]1 | -47% (inactive) and -32.6% (inactive) |
| CC(C)N1c2ccccc2C(c2ccc(F)cc2)C1/C=C/C(O)CC(O)CC(=O)O (configuration not stated) | -15.2% (inactive) |
| COC(=O)[C@H](Cc1ccc([N+](=O)[O-])cc1)NC(=O)c1cccc2ccccc12 | 3.56% (inactive) |
| NS(=O)(=O)c1cc2c(cc1Cl)NC(C(Cl)Cl)NS2(=O)=O (configuration not stated) | 13.1% (inactive) and 33% (inactive) |
| CC1=CC(=O)c2ccccc2C1=O | 2.88% (inactive) and 20.5% (inactive) |
| CC(C)CC(NC(=O)N1CCCCCC1)C(=O)NC(Cc1cn(C)c2ccccc12)C(=O)NC(Cc1ccccn1)C(=O)O (configuration not stated) | 5.64% (inactive) |
| O=C(N[C@@H]1CC[C@@H](c2cccc(F)c2F)CN(CC(F)(F)F)C1=O)N1CCC(n2c(=O)[nH]c3ncccc32)CC1 | 5.74% (inactive) |
| CCC(=O)OCC(=O)C1(OC(=O)CC)[C@H](C)C[C@H]2C3[C@H](Cl)CC4=CC(=O)C=C[C@]4(C)[C@H]3[C@@H](O)C[C@@]21C (some centres not stated) | 11.6% (inactive) |
| O=C(CCCN1CCC(O)(c2ccc(Cl)cc2)CC1)c1ccc(F)cc1 | 7.06% (inactive) and 15.9% (inactive) |
| Cc1c(NC(=O)c2cc3c(s2)CCCC3)cccc1-c1cn(C)c(=O)c(Nc2ccc(C3C(=O)N(C)CCN3C)cc2)n1 (configuration not stated) | 97.9% (inactive) |
| CC(N)(C(=O)O)c1ccc(-c2nn[nH]n2)cc1 (configuration not stated) | 3.49% (inactive) |
| O=c1[nH]cc(F)c(=O)[nH]1 | -79.7% (active) and -73.9% (active) |
